USP8 inh = inhibitors of human USP8 deubiquitinase | Ubiquitin carboxyl-terminal hydrolase 8 (Homo sapiens), P40818 | purified USP8, Ub-rhodamine cleavage fluorescence, 30 min | inhibition, % at 20 µM | actives 4.2% (n = 47,000) | AID 1645853, 2021
USP30 block = inhibitors of human USP30 deubiquitinase; Ubiquitin carboxyl-terminal hydrolase 30 (Homo sapiens), Q70CQ3; purified USP30, Ub-rhodamine cleavage fluorescence; inhibition, % at 25 µM; actives 5.3% (n = 47,000); AID 1645860, 2021
Target sequence (Q70CQ3 whole entry, looked up): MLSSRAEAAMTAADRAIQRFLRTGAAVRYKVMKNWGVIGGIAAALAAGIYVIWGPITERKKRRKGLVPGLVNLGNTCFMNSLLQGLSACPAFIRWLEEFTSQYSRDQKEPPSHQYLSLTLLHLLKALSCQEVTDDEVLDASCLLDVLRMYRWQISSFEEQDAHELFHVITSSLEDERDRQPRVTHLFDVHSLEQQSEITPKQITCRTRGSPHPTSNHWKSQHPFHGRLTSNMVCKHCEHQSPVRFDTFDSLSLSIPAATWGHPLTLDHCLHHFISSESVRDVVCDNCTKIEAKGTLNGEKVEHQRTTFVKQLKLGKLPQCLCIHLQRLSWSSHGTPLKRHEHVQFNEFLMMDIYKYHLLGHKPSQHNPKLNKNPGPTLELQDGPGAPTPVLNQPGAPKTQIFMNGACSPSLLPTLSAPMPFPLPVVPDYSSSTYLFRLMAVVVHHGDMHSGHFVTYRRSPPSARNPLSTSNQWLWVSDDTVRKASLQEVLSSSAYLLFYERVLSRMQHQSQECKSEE
USP28 inh = inhibitors of human USP28 deubiquitinase; Ubiquitin carboxyl-terminal hydrolase 28 (Homo sapiens), Q96RU2; purified USP28, Ub-rhodamine cleavage fluorescence, 30 min; inhibition, % at 25 µM; actives 3% (n = 47,000); AID 1645857, 2021
USP17 block = inhibitors of human USP17 deubiquitinase; Ubiquitin carboxyl-terminal hydrolase 17-like protein 5 (Homo sapiens), A8MUK1; purified USP17, Ub-rhodamine cleavage fluorescence, 3 h; inhibition, % at 50 µM; actives 6.5% (n = 47,000)
USP10 inh = inhibitors of human USP10 deubiquitinase. purified USP10, Ub-rhodamine fluorescence, 60 min. inhibition, % at 20 µM. actives 1.1% (n = 47,000). Ubiquitin carboxyl-terminal hydrolase 10 (Homo sapiens), Q14694
* = called active by the depositor; . = no result given. This is a sample that favours compounds with a hit; in the whole collection about 13% have one here. Rule as the data show it: active = inhibition above about 30%; inactive = the rest.

SMILES | USP8 inh | USP30 block | USP28 inh | USP17 block | USP10 inh
CC(C)c1cccc(OCCOCCN2CCNCC2)c1 | 8 | 21 | 48* | 8 | -3
O=C(/C=C/c1ccc2c(c1)OCO2)Nc1nc2n(n1)C(c1ccccc1)CC(=O)N2 (stereo not drawn) | 62* | -46 | -14 | -10 | 22
Cc1noc(C)c1CC(=O)Nc1nnc(-c2ccc(C(C)C)cc2)s1 | 32* | -38 | -14 | 6 | 5
O=C(c1cc2cc(Cl)ccc2o1)N1CCC1 | -4 | . | . | 8 | -1
O=C(NCCc1ccccc1Cl)c1oc(=O)c2ccccc2c1-c1ccccc1 | 19 | 44* | 29 | 19 | 13
C[C@@]12C[C@H](c3ccccc3)N(C(=O)c3cnco3)[C@@H]1CCC[C@@H](O)[C@H]2O | -1 | -55 | -17 | -6 | -6
COc1ccc(NC(=O)COc2cc(C)nc(-c3ccc(C)cc3)n2)c(OC)c1 | 46* | 58* | 12 | 63* | 30*
Cc1cccc(C(=O)NC(NC(=O)c2cccc(C)c2)c2ccccc2F)c1 | 57* | 43* | 16 | . | 11
CO[C@H]1/C=C/C=C\C=C\C[C@@H](OC(=O)[C@H](C)NC(=O)C2CCCCC2)[C@H](C)[C@@H](O)/C(C)=C\CCC2=CC(=O)C=C(NC(=O)C1)C2=O | -10 | -14 | 4 | 46* | -3
Cc1ccc2nc(-c3cccc(NC(=O)C(C)C)c3)[nH]c2c1 | 65* | 21 | 26 | 49* | 1
COc1ccc(NC(=O)CSc2nc(-c3ccc4c(c3)OCO4)ccc2C#N)cc1OC | -21 | -65 | 14 | 33* | -4
O=C(NC1(O)C(=O)c2ccccc2C1=O)c1cccc2c1-c1ccccc1C2=O | 95* | 45* | 15 | 91* | 9
COc1ccc(-c2noc(N3CCCC(C(=O)NCCN4CCOCC4)C3)n2)cc1 (stereo not drawn) | -2 | -11 | -16 | -3 | 1
Cc1cc(O)c2c(C)c(CC(=O)N[C@@H](Cc3c[nH]c4ccccc34)C(=O)O)c(=O)oc2c1 | 12 | 15 | 0 | 10 | 3
CC(=O)O[C@@H]1C(=O)C2=C(C(=O)C[C@H]3C(C)(C)C(=O)CC[C@]23C)[C@]2(C)C(=O)C[C@H]([C@H](C)CC(=O)C[C@@H](C)C(=O)O)[C@@]12C | 1 | -10 | 2 | -15 | 0
O=C(Nc1ccc2c(c1)nc1n2CCSC1)c1ccccc1Cl | -19 | . | . | 20 | -6
O=c1[nH]c(CN2CCCC2)nc2cc(C(F)(F)F)ccc12 | -11 | -30 | -7 | -6 | -4
COc1ccc(/C=C/C(=O)N(Cc2ccc(OC)cc2)C2CCS(=O)(=O)C2)cc1 (stereo not drawn) | 1 | 5 | 6 | 1 | 2
O=C(c1ccccc1)N(Cc1ccncc1)c1nc2ccc(Cl)cc2s1 | 24 | 4 | 14 | 11 | 4
COc1ccc(N2CCN(c3ncccc3[N+](=O)[O-])CC2)cc1 | -98 | -22 | -13 | -22 | 1
COc1ccccc1NS(=O)(=O)c1ccc2oc(SCc3cn4c(C)cc(C)nc4n3)nc2c1 | -65 | 31* | 9 | . | -2
CC1(C(=O)NCc2ccccc2)Cn2c(cc3ccccc32)C(=O)N1Cc1cccnc1 (stereo not drawn) | 29 | -31 | 8 | 12 | 5
Cn1cc(NC(=O)Nc2cccc(C(F)(F)F)c2)c2ccccc2c1=O | 97* | 78* | 61* | 98* | 68*
COc1ccc(NC(=O)Cn2cc(C(=O)c3ccccc3)c(=O)c3cc4c(cc32)OCCO4)cc1 | 10 | -33 | -23 | -20 | 11
O=C(CSc1nnc(-c2cccnc2)o1)Nc1ccc(F)cc1 | 16 | 27 | 3 | 16 | 0
SMILES | USP8 inh | USP30 block | USP28 inh | USP17 block | USP10 inh
O=C(/C=C/c1ccc2c(c1)OCO2)NCc1ccc2c(c1)OCO2 | -2 | 32* | 21 | 25 | 0
Cc1ccccc1NC(=O)CSC1=NC2(CCCC2)Nc2ccccc21 | -20 | -164 | -44 | -46 | -6
O=C(NCC(=O)N1CCc2[nH]c3ccccc3c2C1)c1ccc(F)cc1 | -14 | -203 | -51 | -8 | -3
O=C(COC(=O)c1ccc2ccccc2n1)Nc1ccc(F)cc1 | -37 | -427 | -121 | -173 | -5
CC(=O)c1ccc(N2CCN(C(=O)c3sc(N4CCCC4=O)nc3C(C)C)CC2)cc1 | -33 | 13 | 0 | -4 | -2
C[C@H](NC(=O)[C@H](Cc1c[nH]c2ccccc12)n1c(=O)[nH]c2ccccc2c1=O)C(=O)N1CCC[C@H]1C(=O)O | -79 | -8 | -13 | -31 | -3
COCCN1C[C@H]2COc3ccccc3[C@H]2N(C(=O)c2ccc(OC)cc2)CCC1=O | 17 | 14 | 16 | 13 | 4
COc1cccc2cc(C(=O)N3CCN(c4cc(C)cc(C)c4)CC3)c(=O)oc12 | -2 | -21 | -2 | -12 | 1
Cc1nc(N2CCCC2)ncc1-c1cc(=O)[nH]c(N2CCc3ccccc3C2)n1 | 6 | -28 | 0 | 78* | -1
CCOc1ccc2[nH]c3c(=O)n(CCc4ccc(OC)cc4)cnc3c2c1 | 5 | 13 | 15 | 67* | 27
CCN1CCN(c2nc(NCc3ccco3)c3ccccc3n2)CC1 | -3 | -15 | -9 | -18 | -4
Cc1cnn(CC(=O)N2CC[C@H]3NC(=O)c4ccccc4OCCCCC[C@H]3C2)c1 | 10 | -7 | 2 | 0 | -2
COc1ccc(-c2nn(-c3ccccc3)c3[nH]c(=O)c(CNCc4cccs4)cc23)cc1OC | 78* | -71 | -18 | -47 | -10
Cc1nc2nc[nH]n2c(=O)c1CCC(=O)Nc1cc(Cl)cc(Cl)c1 | 11 | 7 | 8 | 1 | 4
O=C(Nc1ccc(-c2cn3ccccc3n2)cc1)C1C=C2C=C(Br)C=CC2OC1=O (stereo not drawn) | 5 | 49* | 52* | 25 | 5
COc1cc2c(=O)c(C(=O)c3ccc(F)cc3)cn(CC(=O)Nc3ccc4c(c3)OCCO4)c2cc1OC | -19 | -65 | 0 | 37* | 14
CCC(C(=O)Nc1ncc2c(n1)CC(c1ccc(C)cc1)CC2=O)c1ccccc1 (stereo not drawn) | -3 | -30 | -15 | -19 | -3
CCOC(=O)N1CCC(NC(=O)c2cnn(-c3ccc(C)cc3C)c2C2CCNCC2)CC1 | -182 | -6 | -18 | -31 | -1
